In PubChem BioAssay (NCI) one finds growth inhibition data, which are given here for 40 molecules.

The panel holds about 79,000 compounds, 15% with a hit somewhere; the sample as a whole holds those more often. Values without a mark were called inactive. Active and inactive are the calls of the source. Rule as the data show it: active = growth inhibition above about 70%; inactive = the rest.

A short description of the test: NCI Yeast Anticancer Drug Screen. Data for the bub3 strain (AID 167). Particulars: S. cerevisiae bub3 mutant strain, at 5.0 µM (retest, dose inferred, filed as 0.5), hits give high values. In a few lines: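 Yeast carrying a defined mutation is treated with each compound, and growth is compared with that of vehicle-exposed cells to give inhibition.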
In the case of `CCC(c1ccccc1)N1C(=O)c2ccccc2S1(=O)=O` (stereo not given), the growth inhibition is 23%. As for `Cc1ccc2cc3ccccc3c(-c3ccccc3)c2c1`, the growth inhibition is -11%. In the case of `CC(=O)Oc1ccc(C)cc1C(C)(C)C`, the growth inhibition was 0%.

Take `CCCCCCCCCCC[N+](C)(C)CCCCCC[N+](C)(C)CCCCCCCCCCC`: the growth inhibition is 99% (active). The result for `CCN(CC)CCCNc1nc(NCCCN(CC)CC)c2nc(-c3ccccc3)c(-c3ccccc3)nc2n1` reads -4%; that for `O=[N+]([O-])c1cnc(Sc2cncc[n+]2[O-])s1`, 99% (active); that for `O=c1[nH]c(=O)c2cc([N+](=O)[O-])cc([N+](=O)[O-])c2[nH]1`, 8%.

In the case of `O=C(NC(=O)C(F)(F)F)Nc1ccc(Cl)cc1`, the growth inhibition is -1%. In the case of `O=[N+]([O-])c1ccc(S)c(Cl)c1`, the growth inhibition was 14%. As to `CS(=O)(=O)n1c(C(O)c2ccccc2)nc2ccccc21` (stereo not given), the growth inhibition is 5%.

Consider `O=C(NCc1ccccc1)C1C(=O)N(Cc2ccccc2)C(=O)/C1=N/O` (stereo not given), for which the growth inhibition was 2%.

Take `C[n+]1c(/C=C/c2ccccc2Cl)sc2ccccc21`: the growth inhibition was 98% (active).

As for `CC(=O)c1ccc(Cl)c(N=Cc2cc(Br)ccc2O)c1`, the growth inhibition is 52%. Consider `O=C(c1ccc(Cl)cc1)c1ccc([N+](=O)[O-])cc1`, for which the growth inhibition is 3%. The result for `Nc1ccc2c(c1)[nH]c(=O)c1cc(Cl)c(Cl)cc12` reads -1%. Take `COc1ccc(C2CC(c3c(O)ccc4ccccc34)=NN2)cc1OC` (stereo not given): the growth inhibition is 8%.

For `CC[N+]1(C)CCC(O)(c2ccc(Cl)c(Cl)c2)C(C(=O)c2ccc(Cl)c(Cl)c2)C1` (stereo not given), the growth inhibition was 13%. For the molecule `Nc1nc(Cl)cc(NCC2(CO)CC(CCCc3ccccc3)C2)n1` (stereo not given), the growth inhibition is 15%.

For the molecule `Nc1nc(-c2cc3cc(Cl)ccc3o2)cs1`, the growth inhibition is 46%. With `O=C(N(c1ccc(Cl)cc1)c1ccc(Cl)cc1)C(Cl)(Cl)Cl`, the growth inhibition is 33%. The result for `NC(CSSCC(N)C(=O)Nc1ccc2ccccc2c1)C(=O)Nc1ccc2ccccc2c1` (stereo not given) reads 37%.

Turning to `O=C/C=C/c1cc([N+](=O)[O-])ccc1Cl`, the growth inhibition was -80%. Regarding `COc1cc(C(c2cc3c(cc2OC(C)=O)OCO3)C(C(C)=O)C(C)=O)cc(OC)c1OC(C)=O` (stereo not given), the growth inhibition was 8%.

Take `CCCCc1ccc(Nc2nc(N)c3[nH]cnc3n2)cc1`: the growth inhibition was 16%.

`O=C(O)/C=C/C(=O)Nc1cccc2ccccc12`: the growth inhibition is 64%.

As to `Cc1cc(O)c(C(=O)/C=C/c2ccnc3ccccc23)c(=O)o1`, the growth inhibition is 22%. For `ONC1=Nc2ccccc2OCc2cc(Br)c(Br)cc2COc2ccccc2N=C1NO`, the growth inhibition is 13%.

`NNC(=O)c1ccc(N)cc1O`: the growth inhibition was -1%. Regarding `O=C(N/C(=C\c1ccc2c(c1)OCO2)c1nc2ccccc2s1)c1ccccc1`, the growth inhibition is 19%. Consider `CC1=NN(C(=O)c2ccncc2)C(=O)C1N=Nc1ccc(C)c([N+](=O)[O-])c1` (stereo not given), for which the growth inhibition is 1%. The same measure for `COc1ccc2nc3cc(Cl)ccc3c(Nc3nccs3)c2c1`: 6%; for `S=C(S)NCCN1CCNCC1`: -6%. The same measure for `ClCc1nc2ccccc2c2ccccc12`: 20%; for `ClC1=C(Cl)C(Cl)(C(Cl)(Cl)Cl)C(Cl)=C1Cl`: 99% (active); for `FC(F)(F)COP1(OCC(F)(F)F)=NP(OCC(F)(F)F)(OCC(F)(F)F)=NP(c2ccccc2)(c2ccccc2)=N1`: -5%. Regarding `CC(C)c1c(P(=O)(c2ccccc2)c2ccccc2)n(C)c2ccccc12`, the growth inhibition is -25%.

As for `CN(CCC1CCCCC1)CCC1CCCCC1`, the growth inhibition is 30%.

Consider `Cc1nc(Cl)nc(N)c1[N+](=O)[O-]`, for which the growth inhibition was -6%. Consider `Nc1ccc2[nH]c3ccccc3c2c1`, for which the growth inhibition was -1%. For the molecule `COc1ccc(NC(=O)CSC(N)=O)cc1`, the growth inhibition is 3%.
